“And” between values parts separate entries of the source, which are not always exact repeats. Identical values can stand only once. The source holds several records for some structures; these can differ, active in one and inactive in another. The source made the active and inactive calls. How the source made its calls: active means hit-call score of the fitted dose curve at least 0.9, where 1 is the maximum; inactive means score below 0.9.

The test can be described thus: BSK_4H_Eotaxin3: BioMAP Diversity Plus: 4H Assay for Eotaxin 3 Biomarker Activity (AID 2283000). The settings on record: primary human endothelial cells (HUVEC); actives raise or lower the signal. The protocol: BSK_4H is a cell-based, multiplexed-readout assay that uses umbilical vein endothelium, a human vascular primary cell, with measurements taken at 24 hours after chemical dosing in a 96-well plate.BSK_4H_Eotaxin3 is an assay component measured in the BSK_4H assay. It measures Eotaxin-3 antibody related to regulation of gene expression using ELISA technology.Data from the assay component BSK_4H_Eotaxin3 was analyzed into 1 assay endpoint. This assay endpoint, BSK_4H_Eotaxin3, was analyzed with bidirectional fitting relative to DMSO as the negative control and baseline of activity. Using a type of binding reporter, gain or loss-of-signal activity can be used to understand changes in the signaling as they relate to the gene CCL26. Furthermore, this assay endpoint can be referred to as a primary readout, because this assay has produced multiple assay endpoints where this one serves a signaling function. To generalize the intended target to other relatable targets, this assay endpoint is annotated to the cytokine intended target family, where the subfamily is chemotactic factor.
The levels of cell surface (or secreted, indicated by the prefix "s") biomarker endpoints were measured by ELISA. Overt cytotoxicity to cells in confluent adherent cultures (all systems other than the BT system) was assessed by measuring total protein levels using sulforhodamine B (SRB) staining in parallel cultures at the time of biomarker measurements, indicated as SRB endpoints. For proliferation assays for adherent cell types, individual cell types are cultured at sub-confluence and relative cell numbers quantified by SRB staining at time points optimized for each system (48 h: 3C and CASM3C systems; 72 h: BT and HDF3CGF systems; 96 h: SAg system). SRB was performed by staining cells with 0.1% SRB after fixation with 10% TCA and reading wells at 560 nm.Viability and proliferation of PBMC (T cells) was quantified by Alamar Blue reduction for the SAg and BT systems. For PBMC viability (referred to as PBMC Cytotoxicity within the assay endpoint names), cells were plated (75,000/well in a 96-well plate) and then chemical samples added for 1 h before addition of activators, SEB and TSST-1 (20 ng/mL final concentration each). Cells were incubated for 90 h. Then, Alamar Blue (20 uL/well) (Invitrogen, Cat DAL1100) was added for 6 h, and the plates were read with a fluorescence microplate reader at 546/580 nm (excitation/emission). For PBMC proliferation, cells were plated and activated as above but incubated for only 16 h prior to addition of Alamar Blue. Plates were read after 6 h.
Regarding `CC(C)(C)OOC(C)(C)C`, the outcome was inactive. `CCOP(=S)(OCC)SCS(=O)(=O)CC`: the outcome was inactive. Turning to `N#Cc1c(-c2ccc(Cl)cc2)[nH]c(C(F)(F)F)c1Br`, the AC50 (as a rule, the concentration giving half of the maximal activity seen) was 0.796 µM (active). For the compound `CCOS(=O)(=O)OCC`, the result was inactive. The same measure, in the same setting: with `OCC1CO1` (stereo not given) the entry was “inactive”. As to `CCCN(CCC)c1c([N+](=O)[O-])cc(C(C)C)cc1[N+](=O)[O-]`, the AC50 is 32.1 µM (active). For the compound `O=S(=O)(F)C(F)(F)C(F)(F)C(F)(F)C(F)(F)C(F)(F)C(F)(F)C(F)(F)C(F)(F)F`, the result was inactive. The same measure, in the same setting: then `CC(Cc1ccc(OCC(=O)O)cc1)NCC(O)c1csc(C(F)(F)F)n1` (stereo not given), with “inactive”. Take `N#Cc1cc([N+](=O)[O-])ccc1N`: the concentration at half-maximal activity (AC50) was 4.4 µM (active). Turning to `O=[N+]([O-])c1ccc(Cl)c(Cl)c1`, the outcome was inactive. Consider `O=S1(=O)OCC2C(CO1)C1(Cl)C(Cl)=C(Cl)C2(Cl)C1(Cl)Cl` (stereo not given), for which the AC50 was 13.1 µM (active).

Consider `CCCCc1ccccc1`, for which the result was inactive. As for `CCC(C)(C)c1ccc(O)cc1`, the result was inactive. As for `ClC1=C(Cl)C2(Cl)C3C(Cl)C(Cl)CC3C1(Cl)C2(Cl)Cl` (stereo not given), the AC50 is 31 µM (active).

With `ClC(Cl)=C(c1ccc(Cl)cc1)c1ccccc1Cl`, the concentration at half-maximal activity (AC50) is 6 µM (active). `COP(=O)(CCC(=O)NCO)OC`: the result was inactive and the AC50 is 0.15 µM (active). As to `COC(=O)C(F)(F)C(F)(F)OC(F)(C(F)(F)F)C(F)(F)OC(F)=C(F)F` (stereo not given), the outcome was inactive.

Turning to `COP(=O)(O)OC`, the outcome was inactive. The same measure, in the same setting: then `O=P(OCC(Br)CBr)(OCC(Br)CBr)OCC(Br)CBr` (stereo not given), with “inactive”; and `CCOP(=S)(NC(C)C)Oc1ccccc1C(=O)OC(C)C` (stereo not given), with “inactive”; and `COP(N)(=S)OC`, with “inactive”.

As for `CC(Cl)(Cl)C(=O)O`, the outcome was inactive. Take `CCCCCCCc1ccc(O)cc1`: the concentration at half-maximal activity (AC50) is 31.5 µM (active). Consider `CCCCC(CC)COP(=O)(Oc1ccccc1)Oc1ccccc1` (stereo not given), for which the AC50 was 20 µM (active).

For `CCOc1ccc(C(C)(C)COCc2cccc(Oc3ccccc3)c2)cc1`, the outcome was inactive.

As for `O=P(Oc1ccccc1)(Oc1ccccc1)Oc1ccccc1`, the concentration at half-maximal activity (AC50) is 33.8 µM (active). `OCC(F)(F)OC(F)(F)C(F)(F)OC(F)(F)CO`: the outcome was inactive. The same measure, in the same setting: then `O=C(O)C(F)(F)OC(F)(F)C(F)(F)OC(F)(F)C(=O)O`, with “inactive”. `c1cc2c3c(cccc3c1)CC2`: the outcome was inactive. Still for that read-out and setting: then `O=C(O)C(Cl)Cl`, with “inactive”; and `CCCCC(CC)COC(=O)c1c(Br)c(Br)c(Br)c(Br)c1C(=O)OCC(CC)CCCC` (stereo not given), with “inactive”; and `CCC1(c2ccccc2)C(=O)N=C(O)NC1=O` (stereo not given), with “inactive”.

For the compound `CCCCN(CCCC)SN(C)C(=O)Oc1cccc2c1OC(C)(C)C2`, the AC50 is 29.3 µM (active). Take `CC(C)Nc1ccc(Nc2ccccc2)cc1`: the AC50 was 8.74 µM (active). For the compound `CC(C)(C)c1ccc(O)cc1`, the outcome was inactive. For the compound `CC(Cl)CN(C)C` (stereo not given), the result was inactive. On the same count and under the same terms, then `CC(O)C(F)(F)C(F)(F)F` (stereo not given), with “inactive”.

For `CCOP(=S)(OCC)SCSCC`, the result was inactive.

As for `OCC(F)(F)OC(F)(F)C(F)(F)OC(F)(F)C(F)(F)OC(F)(F)F`, the AC50 was 22.3 µM (active) and 42.2 µM (active).

Source of the values: PubChem BioAssay (EPA / NIEHS).
